Results filed as inconclusive are left out. Activity calls are given as the source filed them. Calls follow the shape of the full dose curve.

Peroxisome proliferator-activated receptor delta (Homo sapiens), sequence (Q03181 whole entry, looked up): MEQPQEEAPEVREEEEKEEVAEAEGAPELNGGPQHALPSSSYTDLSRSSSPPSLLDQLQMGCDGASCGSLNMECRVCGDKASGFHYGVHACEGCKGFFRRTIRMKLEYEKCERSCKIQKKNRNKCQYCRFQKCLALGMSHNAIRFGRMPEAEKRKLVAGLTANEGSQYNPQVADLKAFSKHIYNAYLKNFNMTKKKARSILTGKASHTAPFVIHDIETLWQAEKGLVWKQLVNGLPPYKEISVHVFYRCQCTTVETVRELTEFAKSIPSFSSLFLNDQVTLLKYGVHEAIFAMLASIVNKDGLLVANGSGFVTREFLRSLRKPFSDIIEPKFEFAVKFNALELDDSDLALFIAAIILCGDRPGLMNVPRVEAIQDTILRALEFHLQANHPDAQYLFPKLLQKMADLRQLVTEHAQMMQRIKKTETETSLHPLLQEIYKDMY

The target in the assay is Peroxisome proliferator-activated receptor delta (Homo sapiens) (UniProt Q03181). Nature of the assay: qHTS assay for small molecule agonists of peroxisome proliferator-activated receptor delta signaling (AID 588534).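 Also: 0% = DMSO basal wells and 100% = positive control agonist at 10 µM.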 The note with it: HEK293T PPARdelta-UAS-bla, beta-lactamase ratio, 18 h; series mostly up to 76.7 µM; activation: at the top concentration. A digest of the protocol:
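Agonist-mode beta-lactamase reporter readout (CCF4 dye, 2 h at RT) after 18 h at 37 °C exposure to a titration; Hill-equation fitting gave EC50 and maximal response.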
A general note: qHTS replaces the single test concentration by a dilution series.
Consider `CCC(Cl)CC(Cl)C(Cl)C(Cl)C(Cl)C(C)Cl` (centres undefined), for which the “activation” value was 8.91% (inactive).
Turning to `O=[N+]([O-])c1c(Cl)cc(Cl)cc1Cl`, the “activation” value is 7.3% (inactive).
Turning to `O=c1oc(=O)c2cc3c(=O)oc(=O)c3cc12`, the “activation” value was -2.01% (inactive).
For the molecule `CCCCCCCC/C=C\CCCCCCCC(=O)OC[C@@H](O)[C@H]1OC[C@H](O)[C@H]1O`, the “activation” value is 0.755% (inactive).
Turning to `CCCCN(CCCC)CCCCCCN(CCCC)CCCC`, the “activation” value was 0.503% (inactive).
Still for that read-out and setting: the same measure for `C[Si]1(C)O[Si](C)(C)O[Si](C)(C)O[Si](C)(C)O[Si](C)(C)O1`: 1.92% (inactive); for `CCc1ccccc1`: -0.0958% (inactive); for `CCOCCOCCOCC`: -0.184% (inactive).
The same measure, in the same setting: the same measure for `CC(C)(O)C(=O)O`: -0.367% (inactive); for `O=C(Cl)c1c(Cl)cccc1Cl`: -4.13% (inactive); for `Cc1cccc2sc(N)nc12`: 2.52% (inactive).
As for `C=CCCCCCCCCCC`, the “activation” value was 2.62% (inactive).
Take `c1ccc(Nc2ccccc2)cc1`: the result was inactive.
As for `NCCCCCCN`, the “activation” value was 18.4% (inactive).
`CCCCC(CC)C(=O)OCCOCCOCCOC(=O)C(CC)CCCC` (centres undefined): the “activation” value was -9.72% (inactive).
Take `CC1=CC(=O)CC(C)(C)C1`: the “activation” value is 3.31% (inactive).
Consider `CCCCCCCCN`, for which the “activation” value is 4.19% (inactive).
Take `CCC=O`: the “activation” value was 8.01% (inactive).
Consider `CCCOCC(C)O` (centres undefined), for which the “activation” value was 2.4% (inactive).
The same measure, in the same setting: under `C=C(C)C(=O)OCCCCCCCCCCCC` stands 4.53% (inactive); under `CSc1ccc(C=O)cc1`, 12.5% (inactive); under `CC1=CC2C3CC(C=C3C)C2C1` (centres undefined), 3.19% (inactive).
With `CCCCCCCC/C=C\CCCCCCCCCCCCC`, the “activation” value is -3.56% (inactive).
For `ClC/C=C/CCl`, the “activation” value is 8.49% (inactive).
Consider `C/C(=C\C(C)CC(C)CC(C)C)C1CC(=O)OC1=O` (centres undefined), for which the “activation” value is -2.11% (inactive).
Regarding `C=CCOc1nc(OCC=C)nc(OCC=C)n1`, the “activation” value is -1.13% (inactive).
For the molecule `CC1=C2[C@@H]([C@H](C)CC[C@H]2/C=C(\C)C(=O)O)[C@H](O)C1`, the “activation” value was -10.4% (inactive).
As for `Cc1ccc2c(c1)C(=O)OC2=O`, the “activation” value is 1.17% (inactive).
In the case of `Cc1ccccc1Br`, the “activation” value was 0.0217% (inactive).

These data come from PubChem BioAssay (NCATS).
